38 compounds from PubChem BioAssay (Tox21) can be followed below.

Each structure is given as a SMILES string. Results filed as inconclusive are left out. Where a call stands in place of a potency, no number is given. Calls of active or inactive are those of the source. Unless noted, calls follow the shape of the dose curve; as a rule, active = well fitted cell-killing curve with a large enough effect in the repeat runs; inconclusive = weak or mixed curves, or effect the other way; inactive = flat fitted curve, though single readings scatter.

Chain of Thyrotropin-releasing hormone receptor (Homo sapiens) (P34981 whole entry, looked up): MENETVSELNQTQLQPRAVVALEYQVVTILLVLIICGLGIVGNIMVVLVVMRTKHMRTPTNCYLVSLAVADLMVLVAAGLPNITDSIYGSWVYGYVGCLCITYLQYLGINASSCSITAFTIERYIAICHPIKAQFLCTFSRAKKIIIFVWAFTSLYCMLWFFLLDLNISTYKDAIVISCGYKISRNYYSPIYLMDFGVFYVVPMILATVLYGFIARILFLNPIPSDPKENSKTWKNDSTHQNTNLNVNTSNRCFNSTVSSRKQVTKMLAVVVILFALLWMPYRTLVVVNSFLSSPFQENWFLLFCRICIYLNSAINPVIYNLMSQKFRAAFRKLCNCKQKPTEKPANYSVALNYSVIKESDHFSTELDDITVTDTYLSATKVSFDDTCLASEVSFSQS

Test system in the first assay: not listed separately
Nature of the assay: qHTS assay to identify small molecule agonists of the TGF-beta/Smad signaling pathway - cell viability counter screen (AID 1346829). Also: top concentration of the series differs between compounds; nearly all actives have a fitted effect of over 45% in size. The settings on record: SBE-bla HEK293T viability, CellTiter-Glo luminescence, 5 h; series mostly up to 76.8 µM. The essentials:
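Luminescence from CellTiter-Glo, read after a 30 min room-temperature incubation, gives cell viability of SBE-bla HEK 293T cells treated 5 hr with compounds at 37 C.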
(In general: Quantitative high-throughput screening tests each substance at several concentrations.)
`CN(C)CCC(c1ccccc1)c1ccccn1` (stereo not drawn): the Potency result was “inactive”.
As for `O=c1[nH]c(=O)n([C@H]2C[C@H](O)[C@@H](CO)O2)cc1Br`, the Potency result is “inactive”.
The same measure, in the same setting: the value for `OCCOCCOCCO` was “inactive”; that for `CC(=O)OCC(=O)[C@@]12N=C(C)O[C@@H]1C[C@H]1[C@@H]3CCC4=CC(=O)C=C[C@]4(C)[C@H]3[C@@H](O)C[C@@]12C` was “inactive”.
Same read-out and setting: the value for `O=C(O)c1ccc2c(c1)C(=O)OC2=O` was “inactive”; that for `OC[C@H]1O[C@@](CO)(O[C@H]2O[C@H](CO)[C@@H](O)[C@H](O)[C@H]2O)[C@@H](O)[C@@H]1O` was “inactive”; that for `Cc1ccc(N(C)C)cc1` was “inactive”.
The same measure, in the same setting: to `O=C(OCCOCCOC(=O)c1ccccc1)c1ccccc1` belongs “inactive”.
Take `O=C(Oc1ccccc1)c1ccccc1`: the Potency entry was “inactive”.
Take `CC(C)(N)CO`: the Potency result is “inactive”.
For the compound `OCc1cccnc1`, the Potency result was “inactive”.
For `CCCC(C)=O`, the Potency result was “inactive”.
The same measure, in the same setting: the value for `CCCCC(CC)COC(=O)CCCCC(=O)OCC(CC)CCCC` (stereo not drawn) was “inactive”; that for `CCCCCC/C(C=O)=C\c1ccccc1` was “inactive”.
Still for that read-out and setting: to `Cc1ccc(S(N)(=O)=O)cc1` belongs “inactive”; to `FC(F)(F)c1ccc(Cl)c(Cl)c1`, “inactive”.
As for `C[Si](O[Si](C)(C)C)O[Si](C)(C)C`, the Potency result is “inactive”.
The same measure, in the same setting: the value for `C=C(C)C(=O)Nc1ccc(Cl)c(Cl)c1` was “inactive”.
In the case of `CCCCC(CC)COC(=O)CS` (stereo not drawn), the Potency entry is “inactive”.
Turning to `COS(C)(=O)=O`, the Potency entry is “inactive”.
`CC(c1cc2ccccc2s1)N(O)C(N)=O` (stereo not drawn): the Potency entry is “inactive”.
Same read-out and setting: to `Cc1cc(C)c(C)cc1C` belongs “inactive”; to `CCCCOC(=O)COc1ccc(Cl)cc1Cl`, “inactive”; to `Oc1cccc2ccccc12`, “inactive”.
Same read-out and setting: to `CC1CCC2CC1C2(C)C` (stereo not drawn) belongs “inactive”; to `CCCCCOC(C)=O`, “inactive”; to `CCCCCC(N)=O`, “inactive”.
For the compound `C=CCOC(=O)c1ccccc1C(=O)OCC=C`, the Potency result was “inactive”.
For the compound `OCC(CO)(CBr)CBr`, the Potency result was “inactive”.
As for `O=c1[nH]c(=O)n([C@H]2CCCO2)cc1F`, the Potency entry was “inactive”.
Take `CCCCN(CCCC)CCCC`: the Potency entry was “inactive”.
Still for that read-out and setting: the value for `C=CCNC(N)=S` was “inactive”.
`COc1cc(Cc2cnc(N)nc2N)cc(OC)c1OC`: the Potency result is “inactive”.
Consider `O=C1CCC(N2C(=O)c3ccccc3C2=O)C(=O)N1` (stereo not drawn), for which the Potency entry is “inactive”.
For the compound `C=C(C)C(=O)OCCOCCOCCOC(=O)C(=C)C`, the Potency entry is “inactive”.
Take `CCC(O)OCCCOC` (stereo not drawn): the Potency result is “inactive”.
On the same count and under the same terms, to `CN(C)CCCN` belongs “inactive”; to `CCc1cccc(C)c1N`, “inactive”.

Test system in a further assay: not listed separately
Nature of the assay: qHTS assay to identify small molecule agonists of the TGF-beta/Smad signaling pathway (AID 1346859; active = well fitted activation curve with a large enough effect in the signal ratio in the repeat runs, not every such curve was filed as active; the % refers to the signal ratio). Particulars: SBE-bla HEK293T, TGF-beta/Smad beta-lactamase reporter, 5 h; series mostly up to 76.8 µM. The essentials: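 Fluorescence (ex 405 nm; em 460 and 530 nm) was read 2 h after LiveBLAzer FRET substrate at RT. The preceding compound treatment of overnight-plated SBE-bla HEK293T cells lasted 5 h at 37 C.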
`CN(C)CCC(c1ccccc1)c1ccccn1` (stereo not drawn): the result was inactive.
The same measure, in the same setting: to `O=c1[nH]c(=O)n([C@H]2C[C@H](O)[C@@H](CO)O2)cc1Br` belongs “inactive”; to `OCCOCCOCCO`, “inactive”.
As to `CC(=O)OCC(=O)[C@@]12N=C(C)O[C@@H]1C[C@H]1[C@@H]3CCC4=CC(=O)C=C[C@]4(C)[C@H]3[C@@H](O)C[C@@]12C`, the outcome was inactive.
Still for that read-out and setting: the value for `O=C(O)c1ccc2c(c1)C(=O)OC2=O` was “inactive”; that for `OC[C@H]1O[C@@](CO)(O[C@H]2O[C@H](CO)[C@@H](O)[C@H](O)[C@H]2O)[C@@H](O)[C@@H]1O` was “inactive”; that for `Cc1ccc(N(C)C)cc1` was “inactive”.
On to `O=C(OCCOCCOC(=O)c1ccccc1)c1ccccc1`, for which the compound was called inactive.
In the case of `O=C(Oc1ccccc1)c1ccccc1`, the call was inactive.
Same read-out and setting: to `CC(C)(N)CO` belongs “inactive”.
Still for that read-out and setting: to `OCc1cccnc1` belongs “inactive”; to `CCCC(C)=O`, “inactive”; to `CCCCC(CC)COC(=O)CCCCC(=O)OCC(CC)CCCC` (stereo not drawn), “inactive”.
Turning to `CCCCCC/C(C=O)=C\c1ccccc1`, the call was inactive.
Regarding `Cc1ccc(S(N)(=O)=O)cc1`, the result was inactive.
Turning to `FC(F)(F)c1ccc(Cl)c(Cl)c1`, the compound was called inactive.
Still for that read-out and setting: the value for `C[Si](O[Si](C)(C)C)O[Si](C)(C)C` was “inactive”.
Regarding `C=C(C)C(=O)Nc1ccc(Cl)c(Cl)c1`, the call was inactive.
Still for that read-out and setting: the value for `CCCCC(CC)COC(=O)CS` (stereo not drawn) was “inactive”; that for `COS(C)(=O)=O` was “inactive”.
Take `CC(c1cc2ccccc2s1)N(O)C(N)=O` (stereo not drawn): the call was inactive.
The same measure, in the same setting: to `Cc1cc(C)c(C)cc1C` belongs “inactive”; to `CCCCOC(=O)COc1ccc(Cl)cc1Cl`, “inactive”.
Regarding `Oc1cccc2ccccc12`, the outcome was inactive.
On to `CC1CCC2CC1C2(C)C` (stereo not drawn), for which the compound was classed as inactive.
On the same count and under the same terms, to `CCCCCOC(C)=O` belongs “inactive”; to `CCCCCC(N)=O`, “inactive”; to `C=CCOC(=O)c1ccccc1C(=O)OCC=C`, “inactive”.
Turning to `OCC(CO)(CBr)CBr`, the compound was called inactive.
`O=c1[nH]c(=O)n([C@H]2CCCO2)cc1F`: the compound was called inactive.
`CCCCN(CCCC)CCCC`: the compound was classed as inactive.
The same measure, in the same setting: to `C=CCNC(N)=S` belongs “inactive”.
As to `COc1cc(Cc2cnc(N)nc2N)cc(OC)c1OC`, the result was inactive.
Turning to `O=C1CCC(N2C(=O)c3ccccc3C2=O)C(=O)N1` (stereo not drawn), the compound was called inactive.
Consider `C=C(C)C(=O)OCCOCCOCCOC(=O)C(=C)C`, for which the compound was called inactive.
On to `CCC(O)OCCCOC` (stereo not drawn), for which the compound was classed as inactive.
Same read-out and setting: the value for `CN(C)CCCN` was “inactive”; that for `CCc1cccc(C)c1N` was “inactive”.

The next assay concerns the target Thyrotropin-releasing hormone receptor (Homo sapiens) (UniProt P34981). Nature of the assay: qHTS assay to identify small molecule antagonists of the thyrotropin-releasing hormone receptor (TRHR) signaling pathway (AID 1346877; active = well fitted inhibition curve with a large enough effect in the repeat runs, not every such curve was filed as active). The settings on record: TRHR-HEK293, TRH-induced calcium fluorescence, antagonist mode; series mostly up to 51.3 µM. The essentials: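 Overnight-plated (18 h, 37 °C) HEK293 cells expressing TRHR were dye-loaded 2 h, treated with compound, then stimulated with TRH at 1 nM final. Fluorescence intensity was captured every second for 3 min.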
For `CN(C)CCC(c1ccccc1)c1ccccn1` (stereo not drawn), the Potency entry was “inactive”.
Regarding `O=c1[nH]c(=O)n([C@H]2C[C@H](O)[C@@H](CO)O2)cc1Br`, the Potency entry was “inactive”.
Turning to `OCCOCCOCCO`, the Potency entry is “inactive”.
As for `O=C(O)c1ccc2c(c1)C(=O)OC2=O`, the Potency entry was “inactive”.
The same measure, in the same setting: the value for `OC[C@H]1O[C@@](CO)(O[C@H]2O[C@H](CO)[C@@H](O)[C@H](O)[C@H]2O)[C@@H](O)[C@@H]1O` was “inactive”; that for `Cc1ccc(N(C)C)cc1` was “inactive”; that for `O=C(OCCOCCOC(=O)c1ccccc1)c1ccccc1` was “inactive”.
On to `O=C(Oc1ccccc1)c1ccccc1`, for which the Potency result is “inactive”.
With `CC(C)(N)CO`, the Potency entry was “inactive”.
Turning to `OCc1cccnc1`, the Potency result was “inactive”.
Same read-out and setting: the value for `CCCC(C)=O` was “inactive”; that for `CCCCC(CC)COC(=O)CCCCC(=O)OCC(CC)CCCC` (stereo not drawn) was “inactive”.
On the same count and under the same terms, to `CCCCCC/C(C=O)=C\c1ccccc1` belongs “inactive”; to `Cc1ccc(S(N)(=O)=O)cc1`, “inactive”.
`FC(F)(F)c1ccc(Cl)c(Cl)c1`: the Potency entry is “inactive”.
The same measure, in the same setting: to `C[Si](O[Si](C)(C)C)O[Si](C)(C)C` belongs “inactive”.
On the same count and under the same terms, to `C=C(C)C(=O)Nc1ccc(Cl)c(Cl)c1` belongs “inactive”; to `CCCCC(CC)COC(=O)CS` (stereo not drawn), “inactive”; to `COS(C)(=O)=O`, “inactive”.
Take `CC(c1cc2ccccc2s1)N(O)C(N)=O` (stereo not drawn): the Potency entry was “inactive”.
As to `Cc1cc(C)c(C)cc1C`, the Potency entry is “inactive”.
Still for that read-out and setting: the value for `CCCCOC(=O)COc1ccc(Cl)cc1Cl` was “inactive”; that for `Oc1cccc2ccccc12` was “inactive”; that for `CC1CCC2CC1C2(C)C` (stereo not drawn) was “inactive”.
The same measure, in the same setting: the value for `CCCCCOC(C)=O` was “inactive”; that for `CCCCCC(N)=O` was “inactive”; that for `C=CCOC(=O)c1ccccc1C(=O)OCC=C` was “inactive”.
Same read-out and setting: to `OCC(CO)(CBr)CBr` belongs “inactive”.
With `O=c1[nH]c(=O)n([C@H]2CCCO2)cc1F`, the Potency result was “inactive”.
The same measure, in the same setting: to `CCCCN(CCCC)CCCC` belongs “inactive”; to `C=CCNC(N)=S`, “inactive”.
With `COc1cc(Cc2cnc(N)nc2N)cc(OC)c1OC`, the Potency result is “inactive”.
The same measure, in the same setting: to `O=C1CCC(N2C(=O)c3ccccc3C2=O)C(=O)N1` (stereo not drawn) belongs “inactive”; to `C=C(C)C(=O)OCCOCCOCCOC(=O)C(=C)C`, “inactive”.
Take `CCC(O)OCCCOC` (stereo not drawn): the Potency entry was “inactive”.
As to `CN(C)CCCN`, the Potency entry is “inactive”.
Same read-out and setting: the value for `CCc1cccc(C)c1N` was “inactive”.
